Test results from PubChem BioAssay (NCI).
About 83,000 compounds went through this panel and 20% of them were active in at least one assay; those are over-represented in the sample as a whole.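 A percent growth of 40 corresponds to 60% growth inhibition; 0 means no net growth; -100 means all cells died. Active threshold: below 10.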 Values without a mark were called inactive. The source made the active and inactive calls.

tested on: HL-60(TB) leukemia; assay: NCI-60 one-dose screen, 48 h (100 = growth as untreated, 0 = no growth, -100 = all killed); conditions: 10 µM unless noted

Row | SMILES | growth
1 | S=C(S)Oc1cccc2cccnc12 | 80.7%
2 | CC/C=C\C[C@H](O)C/C=C1/C(=O)C=C[C@@H]1C/C=C\CCCC(=O)NC(C)C | -28.2% (active)
3 | Cc1cccc(C[C@H](NC(=O)Nc2ccc(C)cc2F)C(=O)N[C@@H]2C(=O)N3C[C@H](O)C[C@H]3C(=O)N3CCN(C)C[C@H]3C(=O)N[C@@H](C)C(=O)N3C[C@H](C)C[C@H]3C(=O)O[C@H]2C)c1 | 24.2%
4 | Cc1c2cnccc2c(C)c2c1c1cc(CO)ccc1n2C | -20% (active)
5 | CCCCC(=O)OCC1OC(n2cnc3c(=S)nc[nH]c32)C(OC(=O)CCCC)C1OC(=O)CCCC (stereo not given) | 12.5%
6 | Cn1c(=O)c2[nH]c(CCCc3nc4c([nH]3)c(=O)n(C)c(=O)n4C)nc2n(C)c1=O | 109%
7 | COc1cc(OC)c(C(=O)/C=C/c2ccc(C#N)cc2)c(OC)c1 | -7.85% (active)
8 | Cc1nn(-c2ccc(Cl)cc2)c(=O)n1CCOc1ccccc1Cl | 106%
9 | N=C(N)N=Nc1ccc(NN=C(N)N)cc1 | 101%
10 | NC(=O)C1CCCN(Cc2c[nH]c3ccccc23)C1 (stereo not given) | 102%
11 | CC(=NCc1ccccc1)c1ccc(O)cc1O | 102%
12 | CCC(c1ccc(OC)cc1)C(CC)c1ccc(O)c(CN2CCN(C)CC2)c1 (stereo not given) | 55.3%
13 | CC(C)(O)CC(=O)NCCn1ccc2ncnc(Nc3ccc(Oc4cccc(C(F)(F)F)c4)c(Cl)c3)c21 | 2.51% (active)
14 | O=c1oc2cc(OS(=O)(=O)C3CC3)ccc2c2c1CCCCCC2 | 80.1%
15 | CCCC#CCN(CC)CC | 96.6%
16 | Nc1ncccc1O | 51.6%
17 | N#CCCOc1ccccc1 | 88.7%
18 | Cc1ccc(-c2nc(C#N)c(S(=O)(=O)N(C)CCO)o2)cc1 | -18.1% (active)
19 | O=C1C(c2ccccc2)C2C=CC(C2)N1O (stereo not given) | 93%
20 | C/C(=C(/c1ccccc1)c1ccc(OCC(O)CNCCN2CCOCC2)cc1)c1ccccc1 (stereo not given) | 29%

Row | SMILES | growth
21 | N#Cc1nc(-c2ccc(F)cc2)oc1S(=O)(=O)N1CCCCC1 | 32.4%
22 | COC(=O)c1nc(=S)[nH]c(C(=O)OC)c1C(=O)c1ccc2ccccc2c1 | 122%
23 | O=C(NNC(=O)N1c2ccccc2C=Cc2ccccc21)c1ccccc1 | 98.8%
24 | COc1ccc(-c2nc3sc(-c4cc(OC)c(OC)c(OC)c4)nn3c2/C=C2/C(=O)Nc3ccc(F)cc32)cc1 | 35.8%
25 | C=C(C)[C@@H]1CC[C@]2(C(=O)NCCNCCNCCN)CC[C@]3(C)[C@H](CC[C@@H]4[C@@]5(C)CCC(=O)C(C)(C)[C@@H]5CC[C@]43C)[C@@H]12 | -35.6% [100 µM] (active)
26 | COc1ccc(Cl)c(Nc2nc3ccccc3nc2NS(=O)(=O)c2cccc(NC(=O)C(C)(C)N)c2)c1 | 32.6%
27 | Cc1nc2sc(C(=O)Nc3cccc(Cl)c3C)c(N)c2cc1C(=O)/C=C/c1ccccc1 | 2.75% (active)
28 | CN1C2CCC1/C(=C\c1ccc(Cl)cc1)C(=O)/C2=C/c1ccc(Cl)cc1 | 20.3%
29 | CCCCCCNC(=O)Oc1ccc(/C(=C(/C)Cc2ccc(OC)cc2)c2ccc(OCCN3CCCCC3)cc2)cc1 | 57.9%
30 | O=C([C@@H](COCc1ccccc1)N1C(=O)[C@@H](N2C(=O)OC[C@@H]2c2ccccc2)[C@H]1/C=C/c1ccccc1)N1CCC(CCN2CCCCC2)CC1 | 64.5%
31 | CN(C(=S)S(=O)(=O)C12CC3CC(CC(C3)C1)C2)c1ccccc1 | 11.5%
32 | Cc1ccc(C2NC(=S)N3C(c4ccc(C)cc4)NC(=S)N23)cc1 (stereo not given) | -23.9% (active)
33 | Cc1ccc(-c2nc3ccc(Cl)cn3c2NC2CCCCC2)o1 | 61.7%
34 | Cc1ccc(-c2csc(NC(=O)CSc3nc(N)cc(N)n3)n2)cc1 | 48.9%
35 | NCCCc1nnc(CCC(=O)c2nc3ccccc3[nH]2)o1 | 92.3%
36 | CC(=O)OC1CCC2(C)C(=CC3C4CCC(=O)C4(C)CCC32)C1 (stereo not given) | 91%
37 | C1CNC(C2=NCCN2)=N1 | 109%
38 | COc1ccc(NC2=C(Br)C(=O)C(C)=C(C)C2=O)cc1 | 11.7%
39 | N#CN1CC[C@H](C(=O)Nc2ncc(-c3ccccc3)s2)C1 | -23.2% (active)
40 | Clc1ccc(C2CC(c3cccc(Nc4ccncc4)c3)=NN2c2ccccc2)cc1 (stereo not given) | -38.6% (active)
